Reference: the supplement of paper PMC12636033
± gives the standard deviation of the averaged measurements. Over roughly 33,000 sequences, “E-score (rank enrichment, -0.5 to 0.5)” has its median near -0.0043; the highest 2% begin near 0.24. For the sample, the highest values were picked, then their nearest neighbours and some sequences at random.

system: 2Sp-muMax20 (muMax20 with two 2,6-bis(methyl)pyridine Cys staples); test: PBM 8-mer E-score (E-score (rank enrichment, -0.5 to 0.5)); higher = stronger preferential binding
Protocol: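 Protein binding microarray (universal PBM chip covering all 10-mers in fixed probe flanks) with chemically synthesized human Max(13-93) bHLH-LZ analogs (not full-length Max) bearing noncanonical residues (hArg, Tha, Aib, Nle at 65) and aromatic Cys staples. Read-out per 8-mer (and its reverse complement): E-score (rank-based enrichment, -0.5 to 0.5) and Z-score of median probe intensity.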

Sequence	PBM 8-mer E-score
AATAAAGG	0.0234 ± 0.076
AGTTCACA	0.0105 ± 0.0032
AGACAATC	0.0678 ± 0.067
ACGCCCCA	0.284 ± 0.013
GAATTGGC	0.0412 ± 0.066
TTACTGAA	0.0517 ± 0.035
AAAGTATT	0.223 ± 0.0032
TCTATAAA	0.213 ± 0.036
AATGAATT	0.179 ± 0.031
GGCGCGCC	-0.0216 ± 0.12
ATAATATC	0.24 ± 0.082
AACTACTA	0.144 ± 0.025
GATCTATA	-0.0283 ± 0.079
GCATAAGA	0.0752 ± 0.0016
GCCCGCCC	0.16 ± 0.039
ACGTGGCC	-0.048 ± 0.005
AGATTATG	-0.00069 ± 0.061
ATCGTAAA	0.159 ± 0.07
TAGCATGA	0.237 ± 0.075
AGTCATAG	0.0709 ± 0.034
AATATGTG	0.191 ± 0.037
ACCTTTGG	-0.277 ± 0.058
CCATGTAG	0.148 ± 0.0044
AATAATGA	0.238 ± 0.017
CTGGGCGA	-0.174 ± 0.045

Sequence	PBM 8-mer E-score
GACATAAC	0.146 ± 0.026
TCATACGA	0.214 ± 0.047
CTACTACA	0.0934 ± 0.18
CATGATAC	0.253 ± 0.048
CACCCACC	0.0762 ± 0.08
CACGTGCC	0.405 ± 0.0045
TCCCCACA	0.235 ± 0.0063
CACGTGCA	0.419 ± 0.027
ATGGGCGA	0.0316 ± 0.058
AGATACCG	-0.166 ± 0.039
CGTGATCA	0.245 ± 0.036
CAAGATAA	0.276 ± 0.014
CGCGGGAA	0.0597 ± 0.013
AGATACCA	0.171 ± 0.03
ATTCATTG	0.161 ± 0.087
CAAAATTA	0.15 ± 0.063
CAAGTGTG	0.119 ± 0.073
GTGCGCAA	-0.0392 ± 0.038
CCCAATTC	0.246 ± 0.083
ACTATATC	0.302 ± 0.055
CACGCGAG	0.26 ± 0.025
GCATGTTA	0.252 ± 0.095
GGCGAACA	-0.00568 ± 0.13
GTGGGCGA	0.263 ± 0.088
AAGGGTTG	0.0285 ± 0.053

Sequence	PBM 8-mer E-score
AGGTGGGA	0.0626 ± 0.1
AATAATTC	0.189 ± 0.046
GATACGCA	0.0806 ± 0.032
ATGCGCAC	0.195 ± 0.071
AGGGTCTG	-0.168 ± 0.019
CTAAAAGC	-0.0267 ± 0.036
CGACCATC	-0.0509 ± 0.089
ACACAGAA	0.0709 ± 0.022
CCCGTCCC	-0.0481 ± 0.028
ATAAAACA	0.244 ± 0.067
ATCATTAA	0.0844 ± 0.0038
GCACGTGA	0.29 ± 0.034
CAGCACTC	0.0109 ± 0.049
GCCAATGA	0.00492 ± 0.00047
ACCACGTA	-0.0775 ± 0.034
GTATAAGA	0.171 ± 0.024
ACATAGAC	0.115 ± 0.034
ATCCCCTC	0.215 ± 0.038
GGTTTTTA	0.118 ± 0.05
GACTCTAC	-0.0372 ± 0.069
ACGTGACC	0.149 ± 0.063
ACCTTCAG	0.0376 ± 0.011
AGGAGAGA	-0.134 ± 0.081
CCCCGCCA	0.246 ± 0.071
CACAACGG	-0.145 ± 0.066

Sequence	PBM 8-mer E-score
GGTAGCAA	0.163 ± 0.004
ACTATAAA	0.115 ± 0.014
AGTATAAC	0.0726 ± 0.034
CGCCCACA	0.216 ± 0.018
CATTGATA	0.179 ± 0.1
ACAAACTA	0.115 ± 0.0062
ATTGGGGG	-0.0095 ± 0.0052
ACACGTGG	0.3868 ± 0.00064
GGCTCAGA	-0.204 ± 0.025
ATTAATCC	0.0916 ± 0.0058
AGCACCGC	-0.216 ± 0.056
AATATTCT	0.231 ± 0.057
AACGAGCC	-0.0314 ± 0.029
AGTGCACA	-0.000545 ± 0.11
ATGCAATA	0.246 ± 0.0094
CAATAATA	0.247 ± 0.045
ACAGCCAC	-0.0111 ± 0.073
ATGCTTGG	0.102 ± 0.0062
CAGTCTCA	-0.0913 ± 0.013
CAAGTATA	0.142 ± 0.1
ACGTGTCA	0.139 ± 0.031
ATAAGGGA	0.102 ± 0.04
ACATACAG	0.191 ± 0.11
GGTGCGAA	0.0856 ± 0.053
TCAATGGA	-0.0717 ± 0.0065

Sequence	PBM 8-mer E-score
AACATATG	0.0968 ± 0.03
AACGTTGG	-0.0574 ± 0.07
ATTGAGGC	0.167 ± 0.021
AATTGGGC	0.183 ± 0.034
ACCCCACT	0.183 ± 0.027
GGCACTGA	-0.138 ± 0.064
ATAACTTG	0.241 ± 0.012
CAACTAGC	0.0239 ± 0.018
CACGCGGA	0.357 ± 0.015
ATCATGAG	0.0344 ± 0.13
CAATATGC	0.128 ± 0.021
AAATATGG	0.18 ± 0.0044
ATTACATG	0.242 ± 0.037
ACATGCAT	0.333 ± 0.0087
GATATTAC	0.178 ± 0.026
CCAATTGC	0.108 ± 0.012
AGTTAACA	0.145 ± 0.13
GGCGTGCA	0.11 ± 0.047
TCAGGTCA	-0.126 ± 0.038
ATACGTGA	-0.0748 ± 0.062
ATTGTATG	0.135 ± 0.036
AATCGATT	0.0682 ± 0.041
AATAATCA	0.0327 ± 0.025
AAGTACTT	0.109 ± 0.032
TCCAGTAA	0.071 ± 0.076

Sequence	PBM 8-mer E-score
ACATCATC	0.047 ± 0.02
ATGGGGAA	0.266 ± 0.018
CAAGCCAC	-0.143 ± 0.044
GTGTATTA	0.239 ± 0.069
ATATGTTA	0.229 ± 0.027
ATATAACC	0.134 ± 0.069
CTCCCCAC	0.278 ± 0.015
TTAGTCAA	-0.0593 ± 0.046
ATAACATG	0.229 ± 0.027
ATAAATTG	0.106 ± 0.026
ATATTATC	0.0885 ± 0.023
ACACATGT	0.326 ± 0.044
AGGCGAAA	-0.0363 ± 0.041
AATATGGT	0.0878 ± 0.052
CGGCGGGA	-0.183 ± 0.048
ACGAGCCG	-0.0923 ± 0.041
CTATTTCC	0.26 ± 0.051
CACCGCGG	-0.121 ± 0.021
CGAACATC	0.00373 ± 0.037
CACGTGCG	0.4142 ± 0.0019
ATACAAAT	0.216 ± 0.0091
AACGGCCC	-0.372 ± 0.037
CGGTGGAA	-0.19 ± 0.09
ATTGATTA	0.124 ± 0.078
CGACTGCG	-0.11 ± 0.012

Sequence	PBM 8-mer E-score
CCGCGCGC	0.13 ± 0.12
ATTTGCCA	-0.024 ± 0.041
GGCGCGTA	0.126 ± 0.013
CATACTAA	0.1447 ± 0.00064
GCCCCATA	0.29 ± 0.019
CCATTGTC	-0.0232 ± 0.0014
ATAACCAG	0.0292 ± 0.0095
ATATATAT	0.116 ± 0.091
CAATATAA	0.152 ± 0.1
CCGGCGGC	-0.269 ± 0.029
CAGCGTCC	-0.107 ± 0.044
CATGTATA	0.165 ± 0.0069
AATATGGA	0.104 ± 0.011
CTATGACA	0.106 ± 0.0052
CACTTGAA	0.112 ± 0.02
AACGACTA	0.0385 ± 0.073
CATATACG	0.0657 ± 0.013
AACGCGCC	-0.0607 ± 0.047
TTAAATAA	0.171 ± 0.051
ATTAATAA	0.224 ± 0.12
GCCCCCCC	-0.1861 ± 0.0003
GTGTACAA	0.198 ± 0.029
CATGCACA	0.251 ± 0.033
